Screening data deposited in PubChem by several laboratories.
The list is not random: actives were taken first. Their share in the collection is about 1.3%.
BCLXL inh = blocks human Bcl-xL binding to Bim BH3 peptide | Q07817 | GST-Bcl-xL / FITC-Bim BH3 peptide fluorescence polarization | AID 2129 | inhibition, % at 10.9 µM | 320,000 compounds, 0.7% hits;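 active = inhibition above the mean of all tested compounds plus 3 SD, cutoff set per campaign, cut at about 30% in these data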;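 note: 0% = DMSO wells and 100% = unlabeled Bim-BH3 peptide competitor; inhibitors lower millipolarization by displacing the labeled peptide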
Target sequence (Q07817 whole entry, looked up): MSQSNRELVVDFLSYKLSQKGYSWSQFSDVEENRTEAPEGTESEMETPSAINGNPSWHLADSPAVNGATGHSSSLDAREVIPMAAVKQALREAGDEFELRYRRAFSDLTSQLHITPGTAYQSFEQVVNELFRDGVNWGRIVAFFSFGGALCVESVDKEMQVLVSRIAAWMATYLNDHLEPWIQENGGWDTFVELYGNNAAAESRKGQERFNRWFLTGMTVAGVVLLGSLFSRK
MEX-5 binding = C. elegans MEX-5 TCR-2 RNA binding activity; MEX-5/FITC-TCR2 RNA binding, fluorescence polarization; stronger effect = lower value; AID 1832; activity score (negative = inhibition of binding), % at 10 µM; 300,000 compounds, 0.38% hits; Q9XUB2;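 active = inhibition past about -25% in most replicates, and total fluorescence under double the plate's negative control median, limit read from the data; inconclusive = replicates evenly split on the limit, or fluorescence at least double controls; inactive = too little inhibition in most replicates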;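 note: 0% = DMSO and -100% = 5 µM competing unlabeled TCR2 RNA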
EBV gp42 block = inhibitors of Epstein-Barr virus glycoprotein 42; Q1HVG2; 220,000 compounds, 0.42% hits; Fluorescence polarization binding assay, mP read-out; inhibition, % (tested at 21.74 µM); in the data active = inhibition above about 50%
Target sequence (Q1HVG2 whole entry, looked up): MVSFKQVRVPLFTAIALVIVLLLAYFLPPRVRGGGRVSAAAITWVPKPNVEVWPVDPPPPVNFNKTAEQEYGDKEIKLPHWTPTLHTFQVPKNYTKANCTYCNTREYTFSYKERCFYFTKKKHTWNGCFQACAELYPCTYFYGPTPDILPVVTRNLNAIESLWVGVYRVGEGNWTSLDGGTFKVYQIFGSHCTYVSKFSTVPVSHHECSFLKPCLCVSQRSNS
E coli Lon inh = E. coli protease La inhibition. purified E. coli Lon protease, fluorescence polarization. inhibition, % at 7.94 µM. 360,000 compounds, 0.42% hits. P0A9M0; in the data active = inhibition above about 13%, passing the limit was not always enough;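 note: 0% = enzyme with probe and DMSO and 100% = no enzyme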
GLD-1 RNA inh = GLD-1-TGE RNA interaction inhibition (C. elegans); AID 2280; 320,000 compounds, 0.44% hits; inhibition, % at 5.96 µM; purified GLD-1 + fluorescein TGE RNA, fluorescence polarization;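 active = percent inhibition above a per-plate cutoff, the plate mean of test compounds plus 3 SD, cut at about 30% in these data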;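 note: 0% = DMSO wells with GLD-1 and probe and 100% = wells lacking GLD-1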
eLon confirm = confirmation of E. coli Lon protease inhibitors | purified E. coli Lon, fluorescence polarization | inhibition, % at 7.94 µM | 1,400 compounds, 31% hits | shares compounds with E coli Lon inh; in the data active = inhibition above about 16%;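 note: 0% = enzyme with probe and DMSO and 100% = no enzyme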
Starred values were filed as active, the others as inactive.

What do the screens show for `CC(=O)Nc1cc(Cl)ccc1OS(=O)(=O)c1ccc(C)cc1`?
BCLXL inh: -2; MEX-5 binding: -1; EBV gp42 block: 1; E coli Lon inh: 45*; GLD-1 RNA inh: 6; eLon confirm: -1

What do the screens show for `COc1cc2oc(=O)cc(CN3CCCCC3)c2cc1Cl`?
E coli Lon inh: -9

How did O=[N+]([O-])c1cnc(N2CCCCC2)c([N+](=O)[O-])c1 do in these assays?
BCLXL inh: 21; MEX-5 binding: 5; EBV gp42 block: -7; E coli Lon inh: 55*; GLD-1 RNA inh: 28; eLon confirm: -11

Results for Clc1ccc2nc(-c3ccco3)c(Cc3ccsc3)n2c1 ?
E coli Lon inh: -14

Results for CC(=O)c1ccc(S(=O)(=O)N(C)CC(=O)NCc2ccco2)cc1 ?
BCLXL inh: 0; E coli Lon inh: -7; GLD-1 RNA inh: -5

Results for O=C(NC(=S)NNS(=O)(=O)c1ccccc1)c1ccccc1[N+](=O)[O-] ?
BCLXL inh: 9; MEX-5 binding: -5; EBV gp42 block: 4; E coli Lon inh: 23*; GLD-1 RNA inh: 0; eLon confirm: -48

What do the screens show for `COc1ccc(N=Nc2nc3cc(Br)c(Br)cc3n2C)c(OC)c1`?
BCLXL inh: active; EBV gp42 block: 118*; E coli Lon inh: 163*; GLD-1 RNA inh: 198*; eLon confirm: 128*

How did CCNC(=O)/C(=C/c1ccc2c(c1)OCO2)NC(=O)c1ccc(Br)cc1 do in these assays?
BCLXL inh: 6; MEX-5 binding: -1; EBV gp42 block: -1; E coli Lon inh: 3; GLD-1 RNA inh: -2

How did Cc1ccc(NC(=O)N(Cc2ccc3c(c2)OCO3)Cc2cc3cc4c(cc3[nH]c2=O)OCCO4)cc1 do in these assays?
BCLXL inh: 5; MEX-5 binding: 0; EBV gp42 block: -13; E coli Lon inh: 15*; GLD-1 RNA inh: 0; eLon confirm: 5

What do the screens show for `CN(C)CCC(=O)c1cccc(Br)c1`?
BCLXL inh: 4; MEX-5 binding: 3; EBV gp42 block: 0; E coli Lon inh: 5; GLD-1 RNA inh: -6

How did CC(=O)N/N=C/c1cc(C(C)C)cc(/C=N/NC(C)=O)c1O do in these assays?
BCLXL inh: 93*; MEX-5 binding: -3; EBV gp42 block: 71*; E coli Lon inh: 69*; GLD-1 RNA inh: 143*; eLon confirm: 100*

What do the screens show for `CCOC(=O)c1c(=O)n(O)c2ccc(OC)cc2[n+]1[O-]`?
BCLXL inh: 159*; MEX-5 binding: -22; EBV gp42 block: 69*; E coli Lon inh: 83*; GLD-1 RNA inh: 176*; eLon confirm: 29*

Results for O=c1[nH]c(=S)[nH]c2c1C(c1ccc(Br)cc1)c1c([nH]c(=S)[nH]c1=O)O2 ?
BCLXL inh: 39*; MEX-5 binding: -71*; E coli Lon inh: 32*; GLD-1 RNA inh: 2; eLon confirm: -49

Results for Cc1ccc(C)c(C(=O)Nc2ccncc2)c1 ?
BCLXL inh: 14; MEX-5 binding: 2; E coli Lon inh: -3; GLD-1 RNA inh: -2

Results for CCSc1nnc(-c2cccs2)o1 ?
BCLXL inh: 3; MEX-5 binding: -2; EBV gp42 block: -4; E coli Lon inh: 65*; GLD-1 RNA inh: -6; eLon confirm: -3

How did COc1ccc(C(C(=O)NC2CCCC2)N(CC2CCCO2)C(=O)Cn2nnc(-c3ccc(C)o3)n2)cc1 (stereo unspecified) do in these assays?
BCLXL inh: 4; MEX-5 binding: 1; EBV gp42 block: -4; E coli Lon inh: 18*; GLD-1 RNA inh: 7; eLon confirm: -10

What do the screens show for `CC(C)Cn1c(=O)c(C(=O)Nc2ccncc2)c(O)c2ccccc21`?
BCLXL inh: 10; MEX-5 binding: 1; E coli Lon inh: 35*; GLD-1 RNA inh: -1; eLon confirm: 23*

How did CC(C)C(=O)N1CCC1(C)C(=O)Nc1ccc(-n2cncn2)cc1 (stereo unspecified) do in these assays?
E coli Lon inh: 1

How did CC1CCCC1/C(=N/O)c1ccccc1 (stereo unspecified) do in these assays?
BCLXL inh: -3; MEX-5 binding: -3; E coli Lon inh: 1; GLD-1 RNA inh: 11

How did CCOC(=O)C1(C)CCCN1C(=O)c1sccc1C (stereo unspecified) do in these assays?
E coli Lon inh: -3

How did O=[N+]([O-])c1ccc(Cl)c2c1C1C=CCC1C(c1ccccn1)N2 (stereo unspecified) do in these assays?
BCLXL inh: 17; MEX-5 binding: -3; EBV gp42 block: -5; E coli Lon inh: 7; GLD-1 RNA inh: 14

How did O=C(N/N=C/C1C(c2ccccc2)C1(Cl)Cl)c1cccc(Cl)c1 (stereo unspecified) do in these assays?
BCLXL inh: 3; MEX-5 binding: 0; EBV gp42 block: 3; E coli Lon inh: 22*; GLD-1 RNA inh: 8; eLon confirm: -2

What do the screens show for `CCCCC1=CC2=CC(=O)C(C)(O)C(=O)C2=CO1` (stereo unspecified)?
BCLXL inh: 16; MEX-5 binding: inconclusive; GLD-1 RNA inh: 29

Results for COc1ccc2cc(C(=O)NCc3ccccc3CN3CCCC3)ccc2c1 ?
BCLXL inh: -1; E coli Lon inh: -24; GLD-1 RNA inh: -5

How did COc1ccc(NC(=O)CN(C)C(=O)CCc2c[nH]c3ccccc23)cc1 do in these assays?
BCLXL inh: 3; MEX-5 binding: -1; E coli Lon inh: 32*; GLD-1 RNA inh: 3; eLon confirm: 16

Results for COc1ccc(OC)c(NC(=O)Cc2nn(C)c(=O)c3ccccc23)c1 ?
BCLXL inh: -1; MEX-5 binding: -1; EBV gp42 block: -17; E coli Lon inh: 16*; GLD-1 RNA inh: 2; eLon confirm: -2

What do the screens show for `CN(CC(=O)Nc1ccccc1C(F)(F)F)C(=O)CN1C(=O)C2CCCCC2C1=O` (stereo unspecified)?
BCLXL inh: 0; MEX-5 binding: -2; E coli Lon inh: -8; GLD-1 RNA inh: 3

Results for Cc1c2cc(O)c(=O)cc-2oc2cc(O)c(O)cc12 ?
BCLXL inh: 107*; MEX-5 binding: inconclusive; EBV gp42 block: 129*; E coli Lon inh: 48*; GLD-1 RNA inh: 185*; eLon confirm: 196*

How did CC1(C)CC(=O)C(C(=S)Nc2ccccc2)=C(NC2CC(C)(C)NC(C)(C)C2)C1 do in these assays?
BCLXL inh: 1; MEX-5 binding: 1; EBV gp42 block: 2; E coli Lon inh: 59*; GLD-1 RNA inh: 5; eLon confirm: -1

Results for Cc1cc(NC(=O)CSCC(=O)N2CCN(c3ccccc3)CC2)no1 ?
E coli Lon inh: 0; GLD-1 RNA inh: 5

Results for Cc1nc(Cl)c2c(n1)NC1=C(O2)C(=O)CCC1 ?
BCLXL inh: 165*; MEX-5 binding: inconclusive; EBV gp42 block: 136*; E coli Lon inh: 84*; GLD-1 RNA inh: 168*; eLon confirm: 144*
